Measured values as given in PubChem BioAssay (NCI).
Compounds without any hit were thinned out: in the full panel of roughly 83,000, 20% have a hit.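 Plates (96-well) were seeded with cells, treated with compound at one concentration, and incubated for 48 hours before percent growth was determined.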 The source made the active and inactive calls. The calls were made as follows: active = growth percent below 10; inactive = the rest.

The compounds below were run on OVCAR-4 ovarian (assay: NCI-60 one-dose screen, 48 h (100 = growth as untreated, 0 = no growth, -100 = all killed)). Details: 10 µM unless noted.

Compound | growth
COC(=O)c1cccc2c1N(C)c1c(cccc1C(=O)OC)CC2 | 112% (inactive)
COc1ccc(/C=C2\N=C(c3ccccc3)N(C(=O)c3ccccc3O)NC2=O)cc1 | 105% (inactive)
c1cc2[nH]ncc2cc1-c1nc2ccc3[nH]ncc3c2c2c1CCC2 | 57.9% (inactive)
O=C(Oc1ccccc1[N+](=O)[O-])C1CCCN1C(=O)OCc1ccccc1 (stereo not drawn) | 103% (inactive)
COc1ccc(CCNC2=CC(=O)CCC2)cc1OC | 115% (inactive)
O=C(Nc1ccncc1)C(=O)c1cn(S(=O)(=O)c2ccc(Cl)cc2)c2ccccc12 | 49% (inactive)
O=C(Nc1cccc(-n2cc(-c3ccncc3)c(-c3ccc(Cl)c(O)c3)n2)c1)Nc1ccc(Cl)c(Cl)c1 | 29.4% (inactive)
O=C(Nc1ccncc1)C(=O)c1cn(S(=O)(=O)c2ccccc2F)c2ccccc12 | 57.1% (inactive)
O=C(c1ccccc1)C1OC1c1ccc([N+](=O)[O-])cc1 (stereo not drawn) | 59.9% (inactive)
Cc1ccc(Cc2c(C=O)nc(N)[nH]c2=O)c2ccccc12 | 97.6% (inactive)
CCN(CC)CCOC(=O)C(c1ccccc1)(c1ccccc1)C(C)C | 94.8% (inactive)
COc1ccc(C(=O)N2NC(=O)/C(=C/c3cn(-c4ccccc4)nc3-c3ccccc3)N=C2c2ccccc2)cc1 | 101% (inactive)
CC(C)(C)OC(=O)NC(CSCc1ccccc1)C(=O)ON1C(=O)CCC1=O (stereo not drawn) | 121% (inactive)
COc1ccc(C2=C(c3cc(OC)c(OC)c(OC)c3)C(=O)CC2)cc1 | 49% (inactive)
COc1ccc(C(=O)N2NC(=O)/C(=C/c3ccccc3F)N=C2c2ccccc2)cc1 | 106% (inactive)
C/C(=C\c1ccc(OCC(=O)O)c(Cl)c1Cl)[N+](=O)[O-] | 114% (inactive)
COc1ccc(-c2cc3c(OC)c(OC)c(OC)cc3oc2=O)cc1 | 81.3% (inactive)
COc1ccc(Nc2ncccc2C(=O)NCc2cn(Cc3cccc(Oc4ccccc4)c3)nn2)c(OC)c1 | 54.9% (inactive)
CC(=O)Nc1scc[n+]1Cc1ccccc1 | 108% (inactive)
COc1cc2c(c(OC)c1OC)-c1ccc(N)c(=O)cc1[C@@H](NC(C)=O)CC2 | 51% (inactive)

Compound | growth
O=C([O][Sn]([O]C(=O)c1ccccn1)([c]1ccccc1)[c]1ccccc1)c1ccccn1 | 81.3% (inactive)
COC(OC)c1ccccc1 | 110% (inactive)
Fc1ccc(Nc2nc(NCCNc3ccnc4cc(Cl)ccc34)nc(N3CCOCC3)n2)cc1 | 61.1% (inactive)
COc1ccc(-c2nc3sc(-c4cc(OC)c(OC)c(OC)c4)nn3c2/C=C2/C(=O)Nc3ccc(F)cc32)cc1 | -32.4% (active)
Cc1ccc(S(=O)(=O)n2cc(C(=O)C(=O)Nc3ccncc3)c3ccccc32)cc1 | 56% (inactive)
COc1ccc(Nc2ncccc2C(=O)NCc2cn(Cc3cccc(Oc4ccccc4)c3)nn2)cc1 | 71.1% (inactive)
CC1=C(C#N)C(=O)NC(C)C1 (stereo not drawn) | 110% (inactive)
Cc1cc(C2=NNC(=O)Cc3cc4c(cc32)OCCO4)cc(C)c1N | 56.8% (inactive)
CCOC(=O)C1=C(C)NC(C)=C(C(=O)OCC)C1(C)C | 101% (inactive)
O=C(Nc1ccncc1)C(=O)c1cn(S(=O)(=O)c2ccc(Br)cc2)c2ccccc12 | 73.3% (inactive)
CC1CCC(C)N(C)C1 (stereo not drawn) | 107% (inactive)
CCC(C)/C(=C\C#N)NCCCN/C(=C/C#N)C(C)CC (stereo not drawn) | 109% (inactive)
CC1(c2ccc(Cl)cc2)OC(=O)CC(=O)O1 | -2.18% (active)
CCN(CC)CCOc1ccc(Cl)c(C)c1 | 117% (inactive)
Nc1cccc(Cl)c1N | 94.4% (inactive)
O=[N+]([O-])c1cc(Cl)c2[nH]c3c(Cl)cc([N+](=O)[O-])cc3c2c1 | -24.8% (active)
CSc1nc2c(c(=O)[nH]1)C(c1ccc(C)cc1)C=C(C(=O)O)N2 (stereo not drawn) | 113% (inactive)
COc1cc(/C=C/C(=O)/C=C/c2cc(OC)c3c(c2)OCO3)cc2c1OCO2 | 104% (inactive)
Oc1ccccc1/C=N/NC(=S)NC1CC2C=CC1C2 (stereo not drawn) | 78.1% (inactive)

What follows are compounds tested on SK-OV-3 ovarian in the same assay as above. Details: 10 µM unless noted.

Compound | growth
COC(=O)c1cccc2c1N(C)c1c(cccc1C(=O)OC)CC2 | 110% (inactive)
COc1ccc(/C=C2\N=C(c3ccccc3)N(C(=O)c3ccccc3O)NC2=O)cc1 | 100% (inactive)
c1cc2[nH]ncc2cc1-c1nc2ccc3[nH]ncc3c2c2c1CCC2 | 5.23% (active)
O=C(Oc1ccccc1[N+](=O)[O-])C1CCCN1C(=O)OCc1ccccc1 (stereo not drawn) | 108% (inactive)
COc1ccc(CCNC2=CC(=O)CCC2)cc1OC | 105% (inactive)
O=C(Nc1ccncc1)C(=O)c1cn(S(=O)(=O)c2ccc(Cl)cc2)c2ccccc12 | 91.7% (inactive)
O=C(Nc1cccc(-n2cc(-c3ccncc3)c(-c3ccc(Cl)c(O)c3)n2)c1)Nc1ccc(Cl)c(Cl)c1 | 18.7% (inactive)
O=C(Nc1ccncc1)C(=O)c1cn(S(=O)(=O)c2ccccc2F)c2ccccc12 | 87.5% (inactive)
O=C(c1ccccc1)C1OC1c1ccc([N+](=O)[O-])cc1 (stereo not drawn) | 97.3% (inactive)
Cc1ccc(Cc2c(C=O)nc(N)[nH]c2=O)c2ccccc12 | 96.6% (inactive)
CCN(CC)CCOC(=O)C(c1ccccc1)(c1ccccc1)C(C)C | 81.9% (inactive)
COc1ccc(C(=O)N2NC(=O)/C(=C/c3cn(-c4ccccc4)nc3-c3ccccc3)N=C2c2ccccc2)cc1 | 107% (inactive)
CC(C)(C)OC(=O)NC(CSCc1ccccc1)C(=O)ON1C(=O)CCC1=O (stereo not drawn) | 104% (inactive)
COc1ccc(C2=C(c3cc(OC)c(OC)c(OC)c3)C(=O)CC2)cc1 | 7.01% (active)
COc1ccc(C(=O)N2NC(=O)/C(=C/c3ccccc3F)N=C2c2ccccc2)cc1 | 112% (inactive)
C/C(=C\c1ccc(OCC(=O)O)c(Cl)c1Cl)[N+](=O)[O-] | 94% (inactive)
COc1ccc(-c2cc3c(OC)c(OC)c(OC)cc3oc2=O)cc1 | 67.1% (inactive)
COc1ccc(Nc2ncccc2C(=O)NCc2cn(Cc3cccc(Oc4ccccc4)c3)nn2)c(OC)c1 | 21.6% (inactive)
CC(=O)Nc1scc[n+]1Cc1ccccc1 | 99.5% (inactive)
COc1cc2c(c(OC)c1OC)-c1ccc(N)c(=O)cc1[C@@H](NC(C)=O)CC2 | 23.9% (inactive)

Compound | growth
O=C([O][Sn]([O]C(=O)c1ccccn1)([c]1ccccc1)[c]1ccccc1)c1ccccn1 | 99.7% (inactive)
COC(OC)c1ccccc1 | 99.2% (inactive)
Fc1ccc(Nc2nc(NCCNc3ccnc4cc(Cl)ccc34)nc(N3CCOCC3)n2)cc1 | 91.6% (inactive)
COc1ccc(-c2nc3sc(-c4cc(OC)c(OC)c(OC)c4)nn3c2/C=C2/C(=O)Nc3ccc(F)cc32)cc1 | 6.67% (active)
Cc1ccc(S(=O)(=O)n2cc(C(=O)C(=O)Nc3ccncc3)c3ccccc32)cc1 | 96.6% (inactive)
COc1ccc(Nc2ncccc2C(=O)NCc2cn(Cc3cccc(Oc4ccccc4)c3)nn2)cc1 | 36.8% (inactive)
CC1=C(C#N)C(=O)NC(C)C1 (stereo not drawn) | 103% (inactive)
Cc1cc(C2=NNC(=O)Cc3cc4c(cc32)OCCO4)cc(C)c1N | 20.2% (inactive)
CCOC(=O)C1=C(C)NC(C)=C(C(=O)OCC)C1(C)C | 110% (inactive)
O=C(Nc1ccncc1)C(=O)c1cn(S(=O)(=O)c2ccc(Br)cc2)c2ccccc12 | 93.9% (inactive)
CC1CCC(C)N(C)C1 (stereo not drawn) | 102% (inactive)
CCC(C)/C(=C\C#N)NCCCN/C(=C/C#N)C(C)CC (stereo not drawn) | 105% (inactive)
CC1(c2ccc(Cl)cc2)OC(=O)CC(=O)O1 | 106% (inactive)
CCN(CC)CCOc1ccc(Cl)c(C)c1 | 98.1% (inactive)
Nc1cccc(Cl)c1N | 94.3% (inactive)
O=[N+]([O-])c1cc(Cl)c2[nH]c3c(Cl)cc([N+](=O)[O-])cc3c2c1 | -11.9% (active)
CSc1nc2c(c(=O)[nH]1)C(c1ccc(C)cc1)C=C(C(=O)O)N2 (stereo not drawn) | 115% (inactive)
COc1cc(/C=C/C(=O)/C=C/c2cc(OC)c3c(c2)OCO3)cc2c1OCO2 | 86.6% (inactive)
Oc1ccccc1/C=N/NC(=S)NC1CC2C=CC1C2 (stereo not drawn) | 95.7% (inactive)
